# Results taken from PubChem BioAssay (EPA / NIEHS).
# Results filed as inconclusive are left out. Activity calls are given as the source filed them. Rule for the calls: active = hit-call score of the fitted dose curve at least 0.9, where 1 is the maximum; inconclusive = response in the unintended direction; inactive = score below 0.9.
# Key:
# [1] = biological target: human Protein Tyrosine Phosphatase Non-receptor Type 6 (PTPN6), PTPN6 (gene 5777) (UniProt P29350); experiment: NVS_ENZ_hPTPN6: NovaScreen (NVS) Enzymatic Assay for human Protein Tyrosine Phosphatase Non-receptor Type 6 (PTPN6) (AID 2283210)
# Sequence of human Protein Tyrosine Phosphatase Non-receptor Type 6 (PTPN6), PTPN6 (gene 5777) (P29350 whole entry, looked up): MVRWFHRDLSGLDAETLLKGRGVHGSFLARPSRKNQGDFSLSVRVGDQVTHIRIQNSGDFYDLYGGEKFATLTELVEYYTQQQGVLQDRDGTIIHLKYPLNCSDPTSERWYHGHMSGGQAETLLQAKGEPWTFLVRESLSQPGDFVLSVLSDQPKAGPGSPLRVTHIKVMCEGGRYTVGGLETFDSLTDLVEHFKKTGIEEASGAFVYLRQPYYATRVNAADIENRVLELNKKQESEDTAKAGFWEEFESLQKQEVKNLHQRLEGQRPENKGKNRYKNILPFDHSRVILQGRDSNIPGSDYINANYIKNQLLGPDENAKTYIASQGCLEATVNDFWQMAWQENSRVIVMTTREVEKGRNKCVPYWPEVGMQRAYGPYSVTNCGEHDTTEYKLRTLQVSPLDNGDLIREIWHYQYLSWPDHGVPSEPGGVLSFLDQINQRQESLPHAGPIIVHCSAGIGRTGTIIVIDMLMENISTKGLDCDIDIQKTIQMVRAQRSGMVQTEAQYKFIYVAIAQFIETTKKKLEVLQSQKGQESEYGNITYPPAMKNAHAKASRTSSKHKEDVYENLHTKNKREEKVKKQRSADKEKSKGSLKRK
# How it was run: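 Recombinant human PTPN6 from SF9 cells, enzyme activity followed by fluorescence after mobility-shift separation of substrate and product at 1.33 h. Chemicals first tested at a single 25 uM in duplicate, then confirmed across concentration series; loss of signal relative to DMSO.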
# [2] = biological target: human Protein Tyrosine Phosphatase Non-receptor Type 2 (PTPN2), PTPN2 (gene 5771) (UniProt P17706); experiment: NVS_ENZ_hPTPN2: NovaScreen (NVS) Enzymatic Assay for human Protein Tyrosine Phosphatase Non-receptor Type 2 (PTPN2) (AID 2283207)
# Procedure: (§1) NVS_ENZ_hPTPN2 is a biochemical, single-readout assay that uses extracted gene-proteins in a cell-free assay. Measurements were taken 1 hour after chemical dosing in a 384-well plate.NVS_ENZ_hPTPN2 is one of one assay component(s) measured or calculated from the NVS_ENZ_hPTPN2 assay. It is designed to make measurements of enzyme activity, a form of enzyme reporter, as detected with fluorescence intensity signals by Fluorescence and electrophoretic mobility shift technology.Data from the assay component NVS_ENZ_hPTPN2 was analyzed into 1 assay endpoint. This assay endpoint, NVS_ENZ_hPTPN2, was analyzed in the positive analysis fitting direction relative to DMSO as the negative control and baseline of activity. Using a type of enzyme reporter, loss-of-signal activity can be used to understand changes in the enzymatic activity as they relate to the gene PTPN2. Furthermore, this assay endpoint can be referred to as a primary readout, because this assay has produced multiple assay endpoints where this one serves a enzymatic activity function. To generalize the intended target to other relatable targets, this assay endpoint is annotated to the phosphatase intended target family, where the subfamily is non-receptor tyrosine phosphatase.
# Binding assays used specific radioligands (tritiated, iodinated) with non-radioactive competitive displacement ligands in agonist or antagonist protocols (as indicated) and various reference compounds and inhibitors to titrate specific binding to receptors and transporters. Most enzyme assays (CYPs, kinases, phosphatases, proteases, HDACs) used recombinant protein and specific substrates (fluorescence mostly, some colorimetric and radioactive) and inhibitors, followed by a biochemical separation of substrate and product. All assays for the biochemical HTS were initially run in duplicate at a single concentration (10 uM for CYP450 assays and 25 uM for all others). […] Each assay was run with positive and negative controls, and concurrent controls on every plate. The follow-up (secondary) screen tested active chemical-pairs in concentration series, as well as a few additional assays not tested in the primary screen, some selected negative inactives, and several cases re-run in the concentration series for confirmatory purposes.
# [3] = biological target: human Protein Tyrosine Phosphatase Non-receptor Type 9 (PTPN9), PTPN9 (gene 5780) (UniProt P43378); experiment: NVS_ENZ_hPTPN9: NovaScreen (NVS) Enzymatic Assay for human Protein Tyrosine Phosphatase Non-receptor Type 9 (PTPN9) (AID 2283209)
# Sequence of human Protein Tyrosine Phosphatase Non-receptor Type 9 (PTPN9), PTPN9 (gene 5780) (P43378 whole entry, looked up): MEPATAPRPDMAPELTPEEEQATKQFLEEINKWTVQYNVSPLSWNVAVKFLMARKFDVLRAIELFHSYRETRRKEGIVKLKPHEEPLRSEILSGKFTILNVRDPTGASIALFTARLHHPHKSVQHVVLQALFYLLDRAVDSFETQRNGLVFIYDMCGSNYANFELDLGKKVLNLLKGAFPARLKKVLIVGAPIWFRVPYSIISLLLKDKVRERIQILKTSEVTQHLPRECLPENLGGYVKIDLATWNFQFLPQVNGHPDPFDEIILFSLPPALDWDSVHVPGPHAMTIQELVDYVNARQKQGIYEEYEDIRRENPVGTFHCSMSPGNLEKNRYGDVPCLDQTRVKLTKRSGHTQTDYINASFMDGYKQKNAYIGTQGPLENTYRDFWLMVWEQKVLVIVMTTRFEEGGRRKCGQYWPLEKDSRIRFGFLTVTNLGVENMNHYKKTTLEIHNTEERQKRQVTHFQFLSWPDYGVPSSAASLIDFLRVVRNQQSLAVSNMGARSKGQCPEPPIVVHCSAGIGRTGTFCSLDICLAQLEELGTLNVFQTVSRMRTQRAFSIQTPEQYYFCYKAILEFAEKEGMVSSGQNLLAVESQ
# How it was run: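 Sf9-expressed enzyme in a cell-free assay, fluorescence read 1.33 h after dosing with mobility-shift separation of substrate and product. Tested at 25 uM in duplicate, then up to 50 uM; signal loss versus DMSO.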
# [4] = biological target: Tyrosine-protein phosphatase non-receptor type 13 (Homo sapiens) (UniProt Q12923); experiment: NVS_ENZ_hPTPN13: NovaScreen (NVS) Enzymatic Assay for human Protein Tyrosine Phosphatase Non-receptor Type 13 (PTPN13) (AID 2283205)
# Sequence of Tyrosine-protein phosphatase non-receptor type 13 (Homo sapiens) (Q12923 whole entry, looked up): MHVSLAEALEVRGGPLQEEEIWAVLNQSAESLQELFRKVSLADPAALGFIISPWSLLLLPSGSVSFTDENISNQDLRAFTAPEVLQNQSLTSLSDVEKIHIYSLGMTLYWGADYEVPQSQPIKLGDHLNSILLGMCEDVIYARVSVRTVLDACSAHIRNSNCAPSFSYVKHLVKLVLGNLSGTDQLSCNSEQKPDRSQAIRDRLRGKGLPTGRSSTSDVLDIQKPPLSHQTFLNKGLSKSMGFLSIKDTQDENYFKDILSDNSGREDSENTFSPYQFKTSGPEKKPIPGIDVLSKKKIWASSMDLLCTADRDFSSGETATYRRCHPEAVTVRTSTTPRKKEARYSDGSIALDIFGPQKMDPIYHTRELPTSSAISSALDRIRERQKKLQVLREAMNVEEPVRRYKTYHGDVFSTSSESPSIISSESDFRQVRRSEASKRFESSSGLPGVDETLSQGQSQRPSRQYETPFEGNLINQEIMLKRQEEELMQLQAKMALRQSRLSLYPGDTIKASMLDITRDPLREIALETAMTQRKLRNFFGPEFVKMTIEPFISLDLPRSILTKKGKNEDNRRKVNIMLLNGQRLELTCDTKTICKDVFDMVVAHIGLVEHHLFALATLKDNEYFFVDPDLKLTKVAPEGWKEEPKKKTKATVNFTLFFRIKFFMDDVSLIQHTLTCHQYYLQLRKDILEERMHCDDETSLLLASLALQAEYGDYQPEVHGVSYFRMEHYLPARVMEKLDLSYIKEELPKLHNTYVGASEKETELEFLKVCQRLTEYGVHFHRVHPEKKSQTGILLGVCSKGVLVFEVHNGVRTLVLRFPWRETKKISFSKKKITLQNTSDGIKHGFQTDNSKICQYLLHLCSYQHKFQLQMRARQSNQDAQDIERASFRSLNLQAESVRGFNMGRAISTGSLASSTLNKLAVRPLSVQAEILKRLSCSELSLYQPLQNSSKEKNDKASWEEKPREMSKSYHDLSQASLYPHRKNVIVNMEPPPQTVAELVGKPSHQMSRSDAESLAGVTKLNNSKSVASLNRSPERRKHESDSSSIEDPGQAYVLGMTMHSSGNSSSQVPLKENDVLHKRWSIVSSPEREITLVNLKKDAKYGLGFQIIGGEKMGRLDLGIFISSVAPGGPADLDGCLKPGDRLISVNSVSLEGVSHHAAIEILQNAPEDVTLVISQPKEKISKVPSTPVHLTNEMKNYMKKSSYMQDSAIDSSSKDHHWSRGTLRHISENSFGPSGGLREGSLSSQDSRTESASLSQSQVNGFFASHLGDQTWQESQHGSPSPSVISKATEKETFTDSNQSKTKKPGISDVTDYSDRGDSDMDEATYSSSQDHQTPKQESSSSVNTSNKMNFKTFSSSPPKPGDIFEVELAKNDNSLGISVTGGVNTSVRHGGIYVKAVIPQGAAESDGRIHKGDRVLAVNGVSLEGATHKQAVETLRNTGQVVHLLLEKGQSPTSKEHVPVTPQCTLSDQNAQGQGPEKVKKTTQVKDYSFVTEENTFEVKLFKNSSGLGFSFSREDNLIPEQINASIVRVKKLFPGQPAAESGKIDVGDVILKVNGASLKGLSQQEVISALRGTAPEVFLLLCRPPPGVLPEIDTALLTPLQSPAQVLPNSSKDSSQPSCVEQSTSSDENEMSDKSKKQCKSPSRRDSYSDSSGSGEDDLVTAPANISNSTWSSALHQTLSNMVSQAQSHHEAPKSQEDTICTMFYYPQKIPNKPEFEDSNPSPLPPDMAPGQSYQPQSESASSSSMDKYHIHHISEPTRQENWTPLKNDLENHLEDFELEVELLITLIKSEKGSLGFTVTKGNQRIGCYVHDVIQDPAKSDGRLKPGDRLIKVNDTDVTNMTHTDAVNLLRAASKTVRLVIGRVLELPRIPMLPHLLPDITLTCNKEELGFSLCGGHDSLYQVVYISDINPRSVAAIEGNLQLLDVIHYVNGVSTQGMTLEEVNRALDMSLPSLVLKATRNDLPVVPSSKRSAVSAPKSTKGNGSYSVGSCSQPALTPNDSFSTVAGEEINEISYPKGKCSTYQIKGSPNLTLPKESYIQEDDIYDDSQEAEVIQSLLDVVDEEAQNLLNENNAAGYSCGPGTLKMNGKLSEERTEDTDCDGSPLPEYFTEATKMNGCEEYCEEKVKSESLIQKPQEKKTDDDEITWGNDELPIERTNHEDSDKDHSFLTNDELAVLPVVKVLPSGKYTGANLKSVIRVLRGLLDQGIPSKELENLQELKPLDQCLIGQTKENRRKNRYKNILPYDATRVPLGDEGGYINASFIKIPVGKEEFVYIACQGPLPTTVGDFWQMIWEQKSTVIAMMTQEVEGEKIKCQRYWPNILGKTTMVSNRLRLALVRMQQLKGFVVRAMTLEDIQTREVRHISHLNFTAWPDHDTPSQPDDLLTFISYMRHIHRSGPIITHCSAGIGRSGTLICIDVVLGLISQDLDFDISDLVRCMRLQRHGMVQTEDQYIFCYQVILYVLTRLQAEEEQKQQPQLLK
# How it was run: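 Screened first at a single 25 uM in duplicate; compounds passing the threshold (e.g. 30% inhibition) were rerun in concentration series, top 50 uM. Recombinant enzyme, fluorescent substrate, mobility-shift separation, 0.5 h read. Data fitted as inhibition relative to DMSO.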
# [5] = biological target: Serine/threonine-protein phosphatase PP1-alpha catalytic subunit (Homo sapiens) (UniProt P62136); experiment: NVS_ENZ_hPPP1CA: NovaScreen (NVS) Enzymatic Assay for human Protein Phosphatase 1 Aatalytic subunit Alpha (PPP1CA) (AID 2283200)
# Sequence of Serine/threonine-protein phosphatase PP1-alpha catalytic subunit (Homo sapiens) (P62136 whole entry, looked up): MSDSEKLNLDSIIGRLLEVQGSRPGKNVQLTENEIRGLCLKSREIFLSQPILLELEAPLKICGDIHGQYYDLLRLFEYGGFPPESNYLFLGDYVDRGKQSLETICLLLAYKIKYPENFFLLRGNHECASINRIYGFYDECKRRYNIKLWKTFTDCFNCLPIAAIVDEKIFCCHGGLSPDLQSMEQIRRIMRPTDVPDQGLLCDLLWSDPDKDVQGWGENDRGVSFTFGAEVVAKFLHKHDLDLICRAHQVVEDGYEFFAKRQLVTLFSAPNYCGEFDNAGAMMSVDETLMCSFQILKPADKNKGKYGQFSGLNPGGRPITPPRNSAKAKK
# Procedure: as §1, with “NVS_ENZ_hPPP1CA” for “NVS_ENZ_hPTPN2”, “1.33 hours” for “1 hour”, “plate.NVS_ENZ_hPPP1CA” for “plate.NVS_ENZ_hPTPN2”, “NVS_ENZ_hPPP1CA,” for “NVS_ENZ_hPTPN2,”, “PPP1CA.” for “PTPN2.”, “serine/threonine” for “non-receptor tyrosine”
# Binding assays used specific radioligands (tritiated, iodinated) with non-radioactive competitive displacement ligands in agonist or antagonist protocols (as indicated) and various reference compounds and inhibitors to titrate specific binding to receptors and transporters. Most enzyme assays (CYPs, kinases, phosphatases, proteases, HDACs) used recombinant protein and specific substrates (fluorescence mostly, some colorimetric and radioactive) and inhibitors, followed by a biochemical separation of substrate and product. All assays for the biochemical HTS were initially run in duplicate at a single concentration (10 uM for CYP450 assays and 25 uM for all others). […]
# [6] = biological target: Tyrosine-protein phosphatase non-receptor type 12 (Homo sapiens) (UniProt Q05209); experiment: NVS_ENZ_hPTPN12: NovaScreen (NVS) Enzymatic Assay for human Protein Tyrosine Phosphatase Non-receptor Type 12 (PTPN12) (AID 2283204)
# Sequence of Tyrosine-protein phosphatase non-receptor type 12 (Homo sapiens) (Q05209 whole entry, looked up): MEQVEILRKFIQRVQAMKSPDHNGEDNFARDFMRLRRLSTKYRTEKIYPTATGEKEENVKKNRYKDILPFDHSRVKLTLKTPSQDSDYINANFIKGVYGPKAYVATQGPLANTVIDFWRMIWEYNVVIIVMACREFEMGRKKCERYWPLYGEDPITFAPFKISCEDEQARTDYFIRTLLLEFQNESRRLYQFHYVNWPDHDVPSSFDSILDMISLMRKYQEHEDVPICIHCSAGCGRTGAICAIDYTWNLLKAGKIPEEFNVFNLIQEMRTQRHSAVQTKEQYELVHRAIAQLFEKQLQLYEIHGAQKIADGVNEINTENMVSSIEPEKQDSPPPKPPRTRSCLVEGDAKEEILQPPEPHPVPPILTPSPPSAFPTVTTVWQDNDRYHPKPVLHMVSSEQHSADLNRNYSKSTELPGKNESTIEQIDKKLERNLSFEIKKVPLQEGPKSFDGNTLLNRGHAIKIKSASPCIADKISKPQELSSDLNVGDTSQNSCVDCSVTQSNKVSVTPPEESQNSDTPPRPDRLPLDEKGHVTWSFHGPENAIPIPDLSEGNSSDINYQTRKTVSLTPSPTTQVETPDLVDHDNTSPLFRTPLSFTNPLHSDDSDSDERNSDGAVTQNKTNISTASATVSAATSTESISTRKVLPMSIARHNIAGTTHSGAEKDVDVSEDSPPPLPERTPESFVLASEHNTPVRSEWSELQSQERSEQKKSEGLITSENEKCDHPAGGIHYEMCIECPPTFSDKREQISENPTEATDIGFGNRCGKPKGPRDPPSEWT
# How it was run: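 Single-concentration duplicates (25 uM) preceded singleton concentration-response up to 50 uM for chemicals passing threshold. Cell-free recombinant PTPN12 activity was read 1.33 h after dosing via fluorescence after mobility-shift separation; loss of signal versus DMSO.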
# [7] = biological target: human Phosphatase and Tensin Homolog (PTEN), PTEN (gene 5728) (UniProt P60484); experiment: NVS_ENZ_hPTEN: NovaScreen (NVS) Enzymatic Assay for human Phosphatase and Tensin Homolog (PTEN) (AID 2283203)
# Procedure: as §1, with “NVS_ENZ_hPTEN” for “NVS_ENZ_hPTPN2”, “plate.NVS_ENZ_hPTEN” for “plate.NVS_ENZ_hPTPN2”, “NVS_ENZ_hPTEN,” for “NVS_ENZ_hPTPN2,”, “PTEN.” for “PTPN2.”, “dual-specific” for “non-receptor tyrosine”, “phosphatase. […]” for “phosphatase.”
# [8] = biological target: human Protein Tyrosine Phosphatase Non-receptor Type 1 (PTPN1), PTPN1 (gene 5770) (UniProt P18031); experiment: NVS_ENZ_hPTPN1: NovaScreen (NVS) Enzymatic Assay for human Protein Tyrosine Phosphatase Non-receptor Type 1 (PTPN1) (AID 2283201)
# How it was run: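 Chemicals were first tested in duplicate at 25 uM, and those passing threshold went on to singleton concentration series topping at 50 uM. Recombinant enzyme, specific substrate, product separated by mobility shift, fluorescence read at 1.33 h; activity loss relative to DMSO.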
# [9] = biological target: Tyrosine-protein phosphatase non-receptor type 11 (Homo sapiens) (UniProt Q06124); experiment: NVS_ENZ_hPTPN11: NovaScreen (NVS) Enzymatic Assay for human Protein Tyrosine Phosphatase Non-receptor Type 11 (PTPN11) (AID 2283202)
# Procedure: (§2) NVS_ENZ_hPTPN11 is a biochemical, single-readout assay that uses extracted gene-proteins in a cell-free assay. Measurements were taken 0.5 hour after chemical dosing in a 384-well plate.NVS_ENZ_hPTPN11 is one of one assay component(s) measured or calculated from the NVS_ENZ_hPTPN11 assay. It is designed to make measurements of enzyme activity, a form of enzyme reporter, as detected with fluorescence intensity signals by Fluorescence and electrophoretic mobility shift technology.Data from the assay component NVS_ENZ_hPTPN11 was analyzed into 1 assay endpoint. This assay endpoint, NVS_ENZ_hPTPN11, was analyzed in the positive analysis fitting direction relative to DMSO as the negative control and baseline of activity. Using a type of enzyme reporter, loss-of-signal activity can be used to understand changes in the enzymatic activity as they relate to the gene PTPN11. Furthermore, this assay endpoint can be referred to as a primary readout, because this assay has produced multiple assay endpoints where this one serves a enzymatic activity function. To generalize the intended target to other relatable targets, this assay endpoint is annotated to the phosphatase intended target family, where the subfamily is non-receptor tyrosine phosphatase. […]
# [10] = biological target: human Protein Tyrosine Phosphatase Non-receptor Type 4 (PTPN4), PTPN4 (gene 5775) (UniProt P29074); experiment: NVS_ENZ_hPTPN4: NovaScreen (NVS) Enzymatic Assay for human Protein Tyrosine Phosphatase Non-receptor Type 4 (PTPN4) (AID 2283208)
# Procedure: as §2, with “NVS_ENZ_hPTPN4” for “NVS_ENZ_hPTPN11”, “gene-proteins from SF9” for “gene-proteins”, “1.33 hours” for “0.5 hour”, “plate.NVS_ENZ_hPTPN4” for “plate.NVS_ENZ_hPTPN11”, “NVS_ENZ_hPTPN4,” for “NVS_ENZ_hPTPN11,”, “PTPN4.” for “PTPN11.”
structure (smiles),measurement,setting,value
CC(C)(C)OOC(C)(C)CCC(C)(C)OOC(C)(C)C,AC50,[1],39 µM (active)
C[N+](C)(C)CC1CO1 (stereo not given),outcome,[1],inactive
c1ccc2c(c1)oc1ccccc12,outcome,[2],inactive
same,outcome,[1],inactive
CCCCCOC(=O)c1ccccc1C(=O)OCCCCC,outcome,[3],inactive
CN(C)c1ccc(C(=O)c2ccc(N(C)C)cc2)cc1,AC50,[3],41.7 µM (active)
O=Cc1ccco1,AC50,[4],0.13 µM (active)
CC(C)(C)OOC(=O)c1ccccc1,outcome,[1],inactive
O=C1CCCO1,outcome,[4],inactive
same,outcome,[1],inactive
CC(C)(OOC(C)(C)c1ccccc1)c1ccccc1,outcome,[1],inactive
N#CC(Br)(Br)C(N)=O,outcome,[5],inactive
O=[N+]([O-])c1ccc(Oc2ccc(Cl)cc2Cl)cc1,outcome,[1],inactive
OCCCBr,AC50,[6],25 µM (active)
same,outcome,[1],inactive
Clc1ccc(C(c2ccc(Cl)cc2)C(Cl)(Cl)Cl)cc1,outcome,[2],inactive
same,outcome,[3],inactive
same,outcome,[1],inactive
Oc1ccc2ccc3cccc4ccc1c2c34,AC50,[6],1.22 µM (active)
same,AC50,[3],1.44 µM (active)
CCC(C)c1ccc(O)cc1 (stereo not given),outcome,[1],inactive
CN(C)[C@@H]1C(=O)C(C(N)=O)=C(O)[C@@]2(O)C(=O)C3=C(O)c4c(O)cccc4[C@@](C)(O)[C@H]3C[C@@H]12,AC50,[1],25 µM (active)
Cn1cc(-c2ccccc2)c(=O)c(-c2cccc(C(F)(F)F)c2)c1,outcome,[7],inactive
same,AC50,[2],0.115 µM (active)
ClC1=C(Cl)[C@]2(Cl)[C@H]3[C@H]([C@@H]4C=C[C@H]3C4)[C@@]1(Cl)C2(Cl)Cl,outcome,[3],inactive
O=P(OCCCl)(OCCCl)OCCCl,outcome,[1],inactive
CCNS(=O)(=O)C(F)(F)C(F)(F)C(F)(F)C(F)(F)C(F)(F)C(F)(F)C(F)(F)C(F)(F)F,outcome,[8],inactive
same,outcome,[9],inactive
same,outcome,[7],inactive
same,outcome,[4],inactive
same,outcome,[2],inactive
same,outcome,[10],inactive
same,outcome,[3],inactive
Cc1ccc(N=C=O)cc1N=C=O,outcome,[5],inactive
c1ccc(C2CO2)cc1 (stereo not given),outcome,[1],inactive
CCN(CC)CCO,outcome,[3],inactive
CCN(CC)N=O,outcome,[8],inactive
same,outcome,[9],inactive
same,outcome,[6],inactive
same,outcome,[3],inactive
CO[C@@H]1[C@H](OC(=O)NC(=O)CCl)CC[C@]2(CO2)[C@H]1[C@@]1(C)O[C@@H]1CC=C(C)C,outcome,[6],inactive
Nc1ccc(Oc2ccc(N)cc2)cc1,outcome,[3],inactive
same,AC50,[1],17 µM (active)
Clc1ccc(C(c2ccc(Cl)cc2)C(Cl)Cl)cc1,outcome,[1],inactive
Nc1ccc([N+](=O)[O-])cc1,outcome,[5],inactive
